{"source": "PubChem BioAssay (Tox21)", "note": "Inconclusive results are not listed. Values without a mark were called inactive. Unless noted, calls follow the shape of the dose curve; as a rule, active = well fitted cell-killing curve with a large enough effect in the repeat runs; inconclusive = weak or mixed curves, or effect the other way; inactive = no such curve, though single readings can be large or run the other way.", "data": [{"target": "Retinoic acid receptor RXR-alpha (Homo sapiens) (UniProt P19793)", "sequence (P19793 whole entry, looked up)": "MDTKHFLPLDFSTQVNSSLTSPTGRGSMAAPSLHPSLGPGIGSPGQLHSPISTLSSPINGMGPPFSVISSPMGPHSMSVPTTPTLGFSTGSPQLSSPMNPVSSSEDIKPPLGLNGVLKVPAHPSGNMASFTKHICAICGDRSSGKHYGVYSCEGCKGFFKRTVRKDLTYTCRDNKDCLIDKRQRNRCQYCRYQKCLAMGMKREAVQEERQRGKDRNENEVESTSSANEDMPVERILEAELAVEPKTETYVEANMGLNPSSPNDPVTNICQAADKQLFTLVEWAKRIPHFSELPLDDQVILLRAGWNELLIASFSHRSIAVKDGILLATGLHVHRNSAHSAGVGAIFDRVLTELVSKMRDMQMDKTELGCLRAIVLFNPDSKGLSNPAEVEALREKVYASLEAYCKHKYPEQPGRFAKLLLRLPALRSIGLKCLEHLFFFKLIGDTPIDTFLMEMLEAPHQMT", "test": "qHTS assay to identify small molecule agonists of the RXR signaling pathway (AID 1159527; calls by dose curve; also: nearly all actives have a fitted effect of over 35% in size)", "details": "HEK293T RXRa-UAS-bla, beta-lactamase ratio, 16 h; series mostly up to 76.8 µM; activation: at the top concentration", "summary_of_the_method": "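GeneBLAzer RXR-alpha-UAS-bla HEK 293T cells in medium with 2% charcoal-stripped FBS, pre-incubated 5 hr at 37 C, then exposed to compounds 16 hr. Beta-lactamase reporter read by FRET substrate, 2 hr room temperature, 460/530 nm emission.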", "values": [{"compound": "C[C@@H]1CCC[C@H](C)N1CCCC(O)(c1ccccc1)c1ccccn1", "note": "(some centres not stated); also: % is scaled to controls: 0 for no effect and ±100 for the full control effect", "activation": "7.07% [at 35.3 µM]"}, {"compound": "NNC(=O)OCc1ccccc1", "activation": "-11.5%"}, {"compound": "CC(C)(C)c1ccc(C(=O)CCCCl)cc1", "activation": "-2.17% [at 35.3 µM]"}, {"compound": "C[C@@H](CN1CC(=O)NC(=O)C1)N1CC(=O)NC(=O)C1", "activation": "0.347% [at 35.3 µM]"}, {"compound": "CC(C)(O)CCCC1=CCC(C=O)CC1", "note": "(configuration not stated)", "activation": "-11.1%"}, {"compound": "O=C(c1ccccc1)c1cccc(O)c1", "activation": "-9.97%"}, {"compound": "O=CN1CCCCC1", "activation": "7.2%"}, {"compound": "CN1C(CCl)Nc2cc(Cl)c(S(N)(=O)=O)cc2S1(=O)=O", "note": "(configuration not stated)", "activation": "-1.16% [at 35.3 µM]"}, {"compound": "CCOCCOCCOC(C)=O", "activation": "5.57%"}, {"compound": "Cc1ccc(OC(=O)CC(C)C)cc1", "activation": "6.53%"}, {"compound": "COC(C)(C)CC(C)=O", "activation": "14.9%"}, {"compound": "CCCOc1ccc(C(=O)OCCN(CC)CC)cc1N", "activation": "-8.7% [at 35.3 µM]"}, {"compound": "CC[N+](C)(CC)CC", "activation": "-5.01%"}, {"compound": "Nc1nc(Cl)cc(Cl)n1", "activation": "-5.51%"}, {"compound": "O=Cc1ccc(C(=O)O)cc1", "activation": "5.37%"}, {"compound": "O=P(O)(O)C(O)(Cc1cccnc1)P(=O)(O)O", "activation": "1.1% [at 35.3 µM]"}, {"compound": "CCCCCCCCC1CO1", "note": "(configuration not stated)", "activation": "9.91%"}, {"compound": "COc1cc2nc(N3CCN(C(=O)C4CCCO4)CC3)nc(N)c2cc1OC", "note": "(configuration not stated)", "activation": "10.4% [at 35.3 µM]"}, {"compound": "CCCCCCCCCCCCCCCC(=O)OC", "activation": "-1.09% [at 15.8 µM]"}]}, {"test_system": "not listed separately", "test": "qHTS assay to identify small molecule agonists of the RXR signaling pathway - cell viability counter screen (AID 1159529); also: nearly all actives have a fitted effect of over 50% in size", "details": "RXR-alpha-bla HEK293T viability, CellTiter-Glo, 16 h; series mostly up to 76.8 µM; activity change, negative = cytotoxicity: at the top concentration", "summary_of_the_method": "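RXR-alpha-UAS-bla HEK 293T cells in medium with 2% charcoal-stripped FBS were preincubated 5 hr, then exposed to compounds for 16 hr at 37 C. Viability was read as CellTiter-Glo luminescence after 30 min at room temperature.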", "values": [{"compound": "CCOC(=O)COc1ccc2c(C)c(CCN(CC)CC)c(=O)oc2c1Cl", "activity change, negative = cytotoxicity": "-20.8% [at 35.3 µM]"}, {"compound": "CCCCCCC(O)CO", "note": "(configuration not stated)", "activity change, negative = cytotoxicity": "-9.16%"}, {"compound": "NCC1CCC(C(=O)Oc2ccc(CCC(=O)O)cc2)CC1", "note": "(configuration not stated)", "activity change, negative = cytotoxicity": "9.92% [at 35.3 µM]"}, {"compound": "OCCC(F)(F)C(F)(F)C(F)(F)C(F)(F)C(F)(F)C(F)(F)F", "activity change, negative = cytotoxicity": "-3.62%"}, {"compound": "CCOC(=O)CC(C(C)=O)C(C)=O", "activity change, negative = cytotoxicity": "0.179%"}, {"compound": "CCCCCCCCOCCC#N", "activity change, negative = cytotoxicity": "6.76%"}, {"compound": "CC(=O)OC/C=C(/C)CCC=C(C)C", "activity change, negative = cytotoxicity": "1.54%"}, {"compound": "CN(C)CCCN(C)C", "activity change, negative = cytotoxicity": "-1.24% [at 6.97 µM]"}, {"compound": "CCCC(=O)C(CC)Sc1ccoc1C", "note": "(configuration not stated)", "activity change, negative = cytotoxicity": "-4.45%"}, {"compound": "CCCCCCCCCCCBr", "activity change, negative = cytotoxicity": "-3.06% [at 35.3 µM]"}, {"compound": "Clc1cc(Cl)c(Cl)c(Cl)c1Cl", "activity change, negative = cytotoxicity": "1.47%"}, {"compound": "CCCCN=C(N)N=C(N)N", "activity change, negative = cytotoxicity": "-1.48% [at 35.3 µM]"}, {"compound": "COC(=O)c1c(C)cc(O)c(C)c1O", "activity change, negative = cytotoxicity": "18.3%"}, {"compound": "CC(C)(C)C(=O)CCc1ccc(Cl)cc1", "activity change, negative = cytotoxicity": "12.3%"}, {"compound": "Cc1ccccc1C#N", "activity change, negative = cytotoxicity": "3.75%"}, {"compound": "CC(C)(C)c1ccc(N)cc1", "activity change, negative = cytotoxicity": "-2.75%"}, {"compound": "COc1cc(OC)cc(OC)c1", "activity change, negative = cytotoxicity": "-6.34% [at 35.3 µM]"}, {"compound": "Cc1ccc(Br)cc1", "activity change, negative = cytotoxicity": "0.493%"}, {"compound": "C=CCON/C(CCC)=C1\\C(=O)CC(C)(C)C(C(=O)OC)=C1O", "activity change, negative = cytotoxicity": "9.93%"}, {"compound": "C[C@@H]1CCC[C@H](C)N1CCCC(O)(c1ccccc1)c1ccccn1", "note": "(some centres not stated)", "activity change, negative = cytotoxicity": "-4.33% [at 35.3 µM]"}, {"compound": "NNC(=O)OCc1ccccc1", "activity change, negative = cytotoxicity": "-5.21%"}, {"compound": "CC(C)(C)c1ccc(C(=O)CCCCl)cc1", "activity change, negative = cytotoxicity": "-7.58% [at 35.3 µM]"}, {"compound": "C[C@@H](CN1CC(=O)NC(=O)C1)N1CC(=O)NC(=O)C1", "activity change, negative = cytotoxicity": "6.19% [at 35.3 µM]"}, {"compound": "CC(C)(O)CCCC1=CCC(C=O)CC1", "note": "(configuration not stated)", "activity change, negative = cytotoxicity": "-19%"}, {"compound": "O=C(c1ccccc1)c1cccc(O)c1", "activity change, negative = cytotoxicity": "14.4%"}, {"compound": "O=CN1CCCCC1", "activity change, negative = cytotoxicity": "-0.898%"}, {"compound": "CN1C(CCl)Nc2cc(Cl)c(S(N)(=O)=O)cc2S1(=O)=O", "note": "(configuration not stated)", "activity change, negative = cytotoxicity": "-1.65% [at 35.3 µM]"}, {"compound": "CCOCCOCCOC(C)=O", "activity change, negative = cytotoxicity": "8.91%"}, {"compound": "Cc1ccc(OC(=O)CC(C)C)cc1", "activity change, negative = cytotoxicity": "2.81%"}, {"compound": "COC(C)(C)CC(C)=O", "activity change, negative = cytotoxicity": "-4.3%"}, {"compound": "CCCOc1ccc(C(=O)OCCN(CC)CC)cc1N", "activity change, negative = cytotoxicity": "-3.79% [at 35.3 µM]"}, {"compound": "CC[N+](C)(CC)CC", "activity change, negative = cytotoxicity": "-0.742%"}, {"compound": "Nc1nc(Cl)cc(Cl)n1", "activity change, negative = cytotoxicity": "3.46%"}, {"compound": "O=Cc1ccc(C(=O)O)cc1", "activity change, negative = cytotoxicity": "6.59%"}, {"compound": "O=P(O)(O)C(O)(Cc1cccnc1)P(=O)(O)O", "activity change, negative = cytotoxicity": "-11% [at 35.3 µM]"}, {"compound": "CCCCCCCCC1CO1", "note": "(configuration not stated)", "activity change, negative = cytotoxicity": "0.0979%"}, {"compound": "COc1cc2nc(N3CCN(C(=O)C4CCCO4)CC3)nc(N)c2cc1OC", "note": "(configuration not stated)", "activity change, negative = cytotoxicity": "2.36% [at 35.3 µM]"}, {"compound": "CCCCCCCCCCCCCCCC(=O)OC", "activity change, negative = cytotoxicity": "-3.67% [at 15.8 µM]"}]}]}
